PubChem BioAssay (EPA / NIEHS)
Records with an inconclusive call do not appear. Calls of active or inactive are those of the source. Rule for the calls: active = hit-call score of the fitted dose curve at least 0.9, where 1 is the maximum; inconclusive = response in the unintended direction; inactive = score below 0.9.

Assay: ACEA_AR_antagonist_AUC_viability: ACEA Biosciences xCELLigence Real-Time Cell Analysis on Androgen Receptor Antagonism for Viability (AID 2283776);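 note: 22Rv1 human prostate cancer cells growing on impedance electrode plates; area under impedance growth curve at 80 h after dosing as viability; hits lower the growth signal relative to DMSO meaning cytotoxicity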
Method in brief: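 Real-time electrical impedance tracks 22Rv1 proliferation after continuous compound exposure (top 100 uM final, 1:4 steps, 8 concentrations). The 80 h area-under-curve serves as the cytotoxicity readout relative to DMSO.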

Row | Structure (SMILES) | AC50 | outcome
1 | O=C1c2ccccc2C(=O)N1CCc1noc(-c2ccc(CN3CCCCCC3)s2)n1 | 6.41 µM (active) | 
2 | Cc1ccc(C(C)C)cc1 |  | inactive
3 | CN(C)C(=O)C1(N2CCCCC2)CCN(CC[C@@]2(c3ccc(Cl)c(Cl)c3)CN(C(=O)c3ccccc3)CCO2)CC1 | 11.5 µM (active) | 
4 | CCO[Si](CCCNC(N)=O)(OCC)OCC |  | inactive
5 | CCCCOC(=O)c1ccc(O)cc1 | 56.7 µM (active) | 
6 | O=C(OCCCCCCOC(=O)c1ccccc1)c1ccccc1 | 71.5 µM (active) | 
7 | Oc1ccc2ccccc2c1 |  | inactive
8 | COc1ccc2cc(S(=O)(=O)N[C@H](CC(=O)N[C@H](Cc3ccc(CN4[C@H](C)CCC[C@@H]4C)cc3)C(=O)N(C)C(C)C)c3ccc4c(c3)OCO4)ccc2c1 | 9.32 µM (active) | 
9 | CN1C(=O)N(c2ccccc2Br)Cc2cnc(Nc3ccc4c(c3)OCC(CO)O4)nc21 (centres undefined) | 12.7 µM (active) | 
